Source: PubChem BioAssay AID1117319 (Southern Research Institute, 2015)
Values joined by “and” are separate entries in the source; they are usually repeats but may differ in a detail not shown here. Equal values may be shown once. The whole screen tested about 260,000 compounds, of which about 1,500 (0.58%) were called active. Inconclusive results (about 5%) are left out.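 The calls were made as follows: active = inhibition above a set limit at one or more doses, reproduced on every date tested; inconclusive = results disagree between test dates, or hit never tested in dose response; inactive = the rest.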 A selection follows. Measured potencies and affinities stand elsewhere.

Target: Virion infectivity factor (Human immunodeficiency virus type 1 group M subtype B (isolate BH10)) + Virion infectivity factor (Human immunodeficiency virus type 1 group M subtype B (isolate BRU/LAI)) + Virion infectivity factor (Human immunodeficiency virus type 1 group M subtype B (isolate PCV12)) + Virion infectivity factor (Human immunodeficiency virus type 1 group M subtype B (isolate HXB2)) + DNA dC->dU-editing enzyme APOBEC-3G (Homo sapiens) (UniProt P69720+P69721+P69722+P69723+Q9HC16)
Assay: HIV-1 Vif–A3G interaction blockers – biochemical, TR-FRET, GST-Vif 1-94, biotin-A3G peptide, dose response retest, primary screen (AID 1117319);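 also: Vif residues 1-94 fused to GST binding biotinylated APOBEC3G peptide 110-148; 0% = full assay without inhibitor and 100% = GST in place of GST-Vif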
Conditions: TR-FRET GST-Vif / biotin-A3G peptide binding; active compounds read high

inhibition, inactive:
COc1ccc(NS(=O)(=O)c2cc(Cl)ccc2Cl)cc1S(=O)(=O)N1CCCCC1 10.3%
COc1ccc(NS(=O)(=O)c2cccc(Cl)c2)cc1S(=O)(=O)N1CCCCC1 2.26%
Nc1nc(Cn2nnc(-c3ccccc3F)n2)nc(N2CCOCC2)n1 -5.97%
CC1(C)CC(=O)C(C=Nc2ccc(O)cc2)=C(O)C1 21.5%
COc1ccc(N=CC2=C(O)CCCC2=O)cc1 72.2%
COC(=O)c1cccc(COC(=O)c2ccc(N(C)C)cc2)c1 -1.93%
CC1CCCCN1C(=O)CSc1nc2ccccc2[nH]1 (centres undefined) -5.81%
Cc1cccc(N/N=C/c2ccccc2O)c1 0.12%
CCOc1ccccc1/C=N/NC(=O)c1cccc(S(=O)(=O)N(CC)CC)c1 -6.17%
CCN(CC)S(=O)(=O)c1cccc(C(=O)N/N=C/c2cc(OC)c(O)c(OC)c2)c1 1.27%
CCn1c(C)nc2cc(C(=O)N/N=C/c3ccccc3C)ccc21 -5.98%
Cc1cccc(N/N=C/c2ccncc2)c1 4.59%
CN(C)S(=O)(=O)c1cccc(NC(=S)N/N=C/c2cc(Br)ccc2O)c1 9.46%
CCn1c(C)nc2cc(C(=O)N/N=C/c3ccccc3)ccc21 4.16%
COc1ccc(O)c(/C=N/NC(=S)Nc2cccc(S(=O)(=O)N(C)C)c2)c1 12.6%
CS/C(=N\S(=O)(=O)c1ccc(N)cc1)NS(=O)(=O)c1cccs1 4.67%
O=C(Nc1nnc(CCc2ccccc2)s1)c1ccco1 -2.33%
CSc1nnc(-c2cccc(C)c2)n1N -5.45%
CCOCCCn1c(=NC(=O)c2ccco2)c(C(=O)OCC)cc2c(=O)n3cccc(C)c3nc21 8.51%
O=C(NCc1ccccc1)C1=C[C@H](C2CC2)C[C@H](OCCCCO)O1 -0.51%
CC1=C(C(=O)OCC2CCCO2)C(c2ccc(O)cc2)NC(=O)N1 (centres undefined) 10.8%
CCN(C(=O)c1cc2ccccc2o1)C12CC3CC(CC(C3)C1)C2 -6.34%
CN(C)c1ccc(/C=C(/NC(=O)c2ccccc2)C(=O)N/N=C/c2ccc([N+](=O)[O-])c(O)c2)cc1 15.2% and -3.76%
O=C(N/N=C/c1ccc(Br)o1)/C(=C/c1ccc([N+](=O)[O-])cc1)NC(=O)c1ccccc1 12.1%
Cc1cc(=O)oc2cc(OCC(=O)OCC(=O)Nc3ccc4ccccc4c3)ccc12 -10.1%
Cn1nnnc1SCC(=O)N1c2ccccc2CCc2ccccc21 3.78%
O=C(O)c1sc(C(=O)O)c(-c2ccccc2)c1-c1ccccc1 2.28%
CC(C)(Oc1ccc(-c2ccco2)cc1)C(=O)O 3.13%
O=S(=O)(c1ccccc1)N1N=C(c2ccc(Cl)cc2)CC1c1ccco1 (centres undefined) 4.42%
O=C(/C=C/c1ccccc1)Nn1cnnc1 -6.05%
NC(=O)Cc1ccc(C(=O)c2ccc(F)cc2)s1 -4.28%
Cc1ccccc1OCCC(=O)OCC(=O)NCCc1ccc(S(N)(=O)=O)cc1 -1.77%
CCOc1ccccc1C(=O)NCC(=O)NCCc1ccc(S(N)(=O)=O)cc1 0.59%
COc1ccccc1C(=O)Nc1cccc(NC(C)=O)c1 12.4%
Cc1ccc(S(=O)(=O)N(C(=O)c2ccncc2)c2ccc3oc4c(c3c2)CCCC4)cc1[N+](=O)[O-] -4.21%
Oc1ccc2oc3c(c2c1C=NCc1ccncc1)CCCC3 24.2%
CCOc1ccccc1C(=O)N[C@H](C(=O)Nc1ccc(OC)c(S(=O)(=O)N2CCOCC2)c1)C(C)C -13.1%
O=C1OCCC1Sc1nnc(-c2cccnc2)n1-c1ccccc1F (centres undefined) 5.98%
CCOC(=O)N1CCN(Cc2nnc(-c3cccc(Br)c3)o2)CC1 -4.74%
Cc1ccc2nc(N3CCN(C)CC3)c(C#N)cc2c1 1.03%
Cc1ccc2cc(C#N)c(N3CCN(C)CC3)nc2c1 3.3%
Cn1c(N)c(C(=O)COC(=O)/C=C/c2ccccc2F)c(=O)n(C)c1=O 0.83%
COc1cccc(C(C)=NNc2ccc([N+](=O)[O-])cc2[N+](=O)[O-])c1OC 0.32%
C/C(=N\NC(=O)c1ccc([N+](=O)[O-])cc1)c1cc2ccccc2oc1=O 13.4%
Cc1cc(N/N=C/c2cccc(F)c2)nc(NCc2ccccc2)n1 4.51%
Nc1cc(=O)nc(SCC(=O)NC2CCCCC2)n1-c1ccccc1 -0.99%
Cc1cccc(-n2c(N)cc(=O)nc2SC(C)C(=O)NC2CCCCC2)c1 (centres undefined) -1.72%
O=[N+]([O-])c1ccc(O)c(C2=NNC(c3ccccc3F)C2)c1 (centres undefined) 13.2%
O=C(N/N=C/c1cc2c(cc1Br)OCO2)c1ccccn1 7.07%
O=C(O)c1ccc(S(=O)(=O)N2CCCCCC2)cc1 1.58%
O=C(O)c1ccc(S(=O)(=O)N2CCCCCCC2)cc1 1.86%
CC(C)(C)c1cc(NC(=O)COC(=O)C2CC2)n(-c2ccccc2)n1 -5.93%
COc1cc(OC)nc(NC(=O)CN2CCN(c3ccc(F)cc3)CC2)n1 4.2%
CC(=O)C1=C(C)NC(=O)NC1c1cccs1 (centres undefined) 7.19%
CC1=C(C(=O)OC(C)C)C(c2cccs2)C(C(=O)OC(C)C)=C(C)N1 -3.55%
COC(=O)c1ccc2c(=O)n(CC3CCCO3)c(SCC(=O)Nc3ccc(OC)cc3OC)nc2c1 (centres undefined) -7.78%
CCCN1C2CCCC1CC(NC(=O)c1cc(OC)c(OC)c(OC)c1)C2 (centres undefined) 9.1%
COc1ccc(C(=O)NC2CC3CCCC(C2)N3CC(C)C)cc1OC (centres undefined) -7.52%
Cc1noc(C)c1CSc1ncnc2sc3c(c12)CCC3 -4.14%
COc1ccc(/C(N)=N/OC(=O)c2ccco2)cc1 -1.36%
O=C1c2ccccc2-c2c1cccc2C(=O)N1CCN(C(=O)c2ccco2)CC1 18.7%
CCN1C(=O)c2ccccc2S(=O)c2ccc(C(=O)N3CCN(C(=O)c4ccco4)CC3)cc21 (centres undefined) 1.84%
CCOC(=O)c1c(/N=C/c2cccc([N+](=O)[O-])c2O)sc2c1CCC2 27%
CCCCn1cnc2c(SCc3ccc(Br)cc3)nc(N)nc21 -11.3%
CC(CC(C)C(=O)Nc1ccccc1C(C)(C)C)C(=O)O (centres undefined) 5.47%
CC(CN(C(N)=O)c1ccccc1O)C(=O)O (centres undefined) 17.1%
CCC1CCCCN1C(=O)COc1cc(=O)n(C)c2ccccc12 (centres undefined) 1.25%
O=C1c2cccc(NCCNCCO)c2C(=O)c2cccc(NCCNCCO)c21 -16.1%
O=C1c2cccc(O)c2C(=O)c2c(O)cccc21 23.8%
COc1cccc(NC(=O)CN(C)C(=O)c2ccc(COc3ccccc3)o2)c1 10.4%
O=C(CSc1ccc(-c2ccccc2)nn1)N1CCOCC1 8.48%
COc1cc(/C=C2/SC(=NCc3ccccc3)N(Cc3ccccc3)C2=O)ccc1O -3.52%
COc1ccccc1N1CCN(C(=O)c2sc3nc(-c4ccccc4)cn3c2C)CC1 -3.37%
Cc1c(C(=O)N2CCN(c3ccc(F)cc3)CC2)sc2nc(-c3ccccc3)cn12 -5.76%
COc1cccc(/C=N/NC(=O)C(=O)NCc2ccco2)c1O -4.26%
CN(C)CCN=Cc1c(O)n(Cc2ccc3c(c2)OCO3)c(=O)c2ccccc12 -11.8%
C=CCSc1nc2sc3c(c2c(=O)n1CC)CCC3 6.31%
CCn1c(SCC(=O)O)nc2sc3c(c2c1=O)CCC3 32.7%
CC(Sc1nc2sc3c(c2c(=O)n1-c1ccccc1)CCCC3)C(=O)O (centres undefined) 17%
CCn1c(SCC(N)=O)nc2sc3c(c2c1=O)CCCC3 -2.97%
CC1(C)CC(=O)C=C(c2n[nH]nc2C2CC2)C1 4.55%
CCN(Cc1ccccc1)C(=O)c1cc(S(=O)(=O)N2CCOCC2)ccc1N1CCCC1 3.77%
Cc1cc(Nc2ccc(Br)cc2)nc(-c2ccccc2O)n1 -1.59%
CC(=NCc1cccc(Cl)c1)c1nc(-c2ccco2)oc1O 8.49%
O=C(c1cccc(F)c1)N1CCCC(C(=O)N2CCCC2)C1 (centres undefined) -3.84%
O=C(Nc1ccc(Oc2ccccc2)cc1)c1ccc(Cn2c(=O)[nH]c3ccsc3c2=O)cc1 -6.11%
Cc1cccc(C)c1NC(=O)CSc1nnc(-c2ccco2)n1N -0.27%
Cc1cccc(NC(=O)CSc2nnc(-c3ccco3)o2)c1C -1.43%
Cc1ccccc1NC(=O)CSc1n[nH]c(-c2ccco2)n1 9.51%
Cc1cccc(NC(=O)CSc2nnc(CNC(=O)c3ccco3)n2C)c1C -5.41%
Cc1ccccc1NC(=O)CSc1nnc(-c2ccco2)n1N -10.3%
Cc1cccc(C)c1NC(=O)CSc1nc(-c2ccco2)cc(C(F)(F)F)n1 -1.99%
CN(C)c1ccc(C(CNS(=O)(=O)c2cccc([N+](=O)[O-])c2)N2CCOCC2)cc1 (centres undefined) -0.61%
COc1ccc(CN(CC(=O)NCc2ccc(F)cc2)C(=O)c2ccco2)cc1 -3.39%
